According to PubChem BioAssay AID489028 (Sanford-Burnham Center for Chemical Genomics, 2010):
Out of some 10,000 compounds screened, about 5,600 (56%) were called active. Cut-off read from the data, not from the text of the source: active = inhibition above about 40%; inactive = the rest. The set was probably picked from earlier hits. The list is a sample of the results.

Target: Protein Mdm4 (Homo sapiens) + E3 ubiquitin-protein ligase Mdm2 (Homo sapiens) (UniProt O15151+Q00987)
Experiment: Mdm2-MdmX complex disruptors, retested hits, confirmation, luminescence, single concentration (AID 489028)
Details: Mdm2-MdmX binding, luminescent assay; at 8 µM; hits give high values

Protein Mdm4 (Homo sapiens) + E3 ubiquitin-protein ligase Mdm2 (Homo sapiens), sequence (O15151 whole entry, looked up): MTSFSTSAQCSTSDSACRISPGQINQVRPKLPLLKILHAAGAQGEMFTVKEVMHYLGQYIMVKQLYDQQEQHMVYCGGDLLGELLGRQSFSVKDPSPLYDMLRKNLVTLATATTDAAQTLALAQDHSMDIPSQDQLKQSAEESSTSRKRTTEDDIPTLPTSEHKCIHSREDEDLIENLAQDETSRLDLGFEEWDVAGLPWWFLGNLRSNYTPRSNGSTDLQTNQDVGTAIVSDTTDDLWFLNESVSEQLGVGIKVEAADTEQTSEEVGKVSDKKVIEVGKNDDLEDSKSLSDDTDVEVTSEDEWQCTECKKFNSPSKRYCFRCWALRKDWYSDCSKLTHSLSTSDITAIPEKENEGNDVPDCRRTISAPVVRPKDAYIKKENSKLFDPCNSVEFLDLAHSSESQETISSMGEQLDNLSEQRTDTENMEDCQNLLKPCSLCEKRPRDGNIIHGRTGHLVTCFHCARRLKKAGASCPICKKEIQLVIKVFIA
Protein Mdm4 (Homo sapiens) + E3 ubiquitin-protein ligase Mdm2 (Homo sapiens), sequence (Q00987 whole entry, looked up): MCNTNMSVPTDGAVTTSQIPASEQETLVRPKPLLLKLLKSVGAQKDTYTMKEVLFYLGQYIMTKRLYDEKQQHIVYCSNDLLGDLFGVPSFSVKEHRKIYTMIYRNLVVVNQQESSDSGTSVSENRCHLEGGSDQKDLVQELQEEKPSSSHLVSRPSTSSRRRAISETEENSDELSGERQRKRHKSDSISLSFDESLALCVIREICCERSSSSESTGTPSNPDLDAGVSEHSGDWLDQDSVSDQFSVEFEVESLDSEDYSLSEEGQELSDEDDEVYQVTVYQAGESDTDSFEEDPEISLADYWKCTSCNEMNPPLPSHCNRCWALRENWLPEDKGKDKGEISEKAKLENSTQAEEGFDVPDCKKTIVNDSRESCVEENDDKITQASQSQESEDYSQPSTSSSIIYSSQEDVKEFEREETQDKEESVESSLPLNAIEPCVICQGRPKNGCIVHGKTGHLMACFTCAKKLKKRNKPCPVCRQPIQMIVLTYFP

| Structure (SMILES) | inhibition |
| --- | --- |
| N#Cc1ccc(C(=O)Nc2nc(-c3cccs3)c(C(=O)C(F)(F)F)s2)cc1 | 86.9% (active) |
| Cc1ccc(Cc2cnc(NC(=O)/C(C#N)=C/c3ccc(-c4cccc([N+](=O)[O-])c4)o3)s2)cc1 | 6.4% (inactive) |
| COc1ccc2nc(Nc3nc4ccc(NC(C)=O)cc4s3)sc2c1 | 35.2% (inactive) |
| COc1ccc(C(=O)O/N=C(\N)Cc2ccc(Cl)cc2Cl)cc1OC | 97.6% (active) |
| CCc1nc(C)cn1S(=O)(=O)c1cc([N+](=O)[O-])ccc1Cl | 50.9% (active) |
| CCCCN(CCCC)CCC(O)c1cc2c(Cl)cc(Cl)cc2c2cc(C(F)(F)F)ccc12 (configuration not stated) | 21.1% (inactive) |
| CCN1CCN(CCNC(=O)c2ccc(/C=C3/Sc4ccccc4N(Cc4cccc(C)c4)C3=O)cc2)CC1 | 81.8% (active) |
| Cc1ccnc(NC(=O)C2CCN(S(=O)(=O)c3c(C)c(C)cc(C)c3C)CC2)c1 | 69.8% (active) |
| COc1ccccc1N1CCN(C(=O)c2cc(=O)c3cc(C)cc(C)c3o2)CC1 | 66.8% (active) |
| NS(=O)(=O)c1ccc(N=Nc2c(O)[nH]c3ccc(Br)cc23)cc1 | 42.6% (active) |
| COc1ccc(CNC(=O)C[C@H]2C[C@H](C(=O)N3CCOCC3)[C@@]3(CCC4CCCC4)c4[nH]c5ccc(Cl)cc5c4CCN3C2=O)cc1OC | 49.1% (active) |
| CC(NC(=O)Nc1ccccc1)C(c1cccs1)N1CCN(c2ccccc2)CC1 (configuration not stated) | 70.3% (active) |
| NC(N)=N/N=C/c1ccc(OCc2ccc(Cl)cc2Cl)cc1 | 99.7% (active) |
| CCCc1nc(NCc2ccc3c(c2)OCO3)c2nnn(Cc3ccccc3Cl)c2n1 | 62% (active) |
| Cc1cccc([C@@H]2[C@@H]3C(=O)N(Cc4ccccc4)C(=O)[C@@H]3[C@]3(C)C(=O)N(c4ccc(Br)cc4)C(=O)N23)c1 | 24.9% (inactive) |
| COc1ccc(/C=C/C(=O)c2ccc(NS(=O)(=O)c3ccc(C)cc3)cc2)cc1O | 38.9% (inactive) |
| CC1CCN(C(=O)c2ccc(S(=O)(=O)Cc3cc(F)ccc3F)c([N+](=O)[O-])c2)CC1 | 64% (active) |
| CC(C)n1cnc2c(NCc3ccccc3)cc(N[C@@H](CO)Cc3ccccc3)cc21 | 32.5% (inactive) |
| COc1cc(/C=N/NC(=O)Nc2ccccc2)ccc1OCCOc1ccccc1C | 72.8% (active) |
| COc1ccccc1/C=N\Nc1cc(C)nc(-n2nc(C)cc2C)n1 | 31.1% (inactive) |
| COc1cc(/C=C2\Oc3ccc(C#Cc4ccc(O)cc4)cc3C2=O)cc(OC)c1 | 33.2% (inactive) |
| COc1ccc(-c2ccc(Nc3ccc(S(=O)(=O)N4CCCC4)cc3)nn2)cc1OC | 53.5% (active) |
| Cc1[nH]nc(-c2ccc(OCc3cnn(-c4ccccc4)c3)cc2O)c1Oc1ccc(Cl)cc1 | 25.5% (inactive) |
| COc1cc(N=Cc2c(O)[nH]c3ccccc23)cc(OC)c1OC | 73.8% (active) |
| Cc1cc(C(=O)COc2ccccc2[N+](=O)[O-])c(C)n1-c1cccc(S(=O)(=O)N2CCOCC2)c1 | 58.5% (active) |
| N#Cc1cccc(NC(=O)COC(=O)c2ccccc2C(=O)c2ccc(Cl)c([N+](=O)[O-])c2)c1 | 98.9% (active) |
| CCCCCCc1cc2cc(-c3nnc(-c4ccccc4)o3)c(=O)oc2cc1O | 0.95% (inactive) |
